From PubChem BioAssay AID624256 (NMMLSC, 2012) come the findings set out here.

“And” between values parts separate entries of the source, which are not always exact repeats. Equal values may be shown once. About 3,700 (1%) of roughly 360,000 compounds were called active. Not shown: some 2% with an inconclusive outcome.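 How the source made its calls: active means normalized GFP-positive differentiation at or above the plate's own cutoff, the solvent-only control mean plus 3 SD; inconclusive means no clear call, values can overlap the other calls; inactive means the rest.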 Only a selection was taken, and actives are over-represented in it overall.

A short description of the test: induction of myeloid progenitor differentiation, primary screen, cell-based, flow cytometry, MLPCN library (AID 624256).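 On GFP+ MAC1+ double positive: cells exposed to compound for four days before flow analysis.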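 On normalized GFP-positive differentiation: cells exposed to compound for four days before flow analysis; 0% = DMSO wells and 100% = fulvestrant positive control at 5 µM.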 The conditions noted are these: ER-HoxA9 myeloid progenitors, lysozyme-GFP differentiation, at 10 µM; GFP+ MAC1+ double positive: measured here: differentiation confirmed by MAC1 staining, stronger effect = higher value; normalized GFP-positive differentiation: stronger effect = higher value. On the technique in general: Flow cytometry measures light scatter and fluorescence of single cells or particles in a stream.
Take `Nc1cc(=O)n(Cc2ccccc2)c(=O)n1Cc1ccccc1`: the GFP+ MAC1+ double positive was determined as 1.4% and the compound was classed as inactive.

Consider `CC(=O)N1C[C@@H](CO)[C@@H](N(C)C(=O)c2ccco2)C[C@H]1c1ccccc1`, for which the GFP+ MAC1+ double positive stood at 0.1% and the compound was classed as inactive.

As to `COC(=O)COc1ccc2c(c1C)O/C(=C\c1ccco1)C2=O`, the GFP+ MAC1+ double positive turned out to be 0.6% and the compound was classed as inactive.

As for `CCC1CCCCN1S(=O)(=O)Cc1ccccc1Cl` (stereo unspecified), the GFP+ MAC1+ double positive turned out to be 3% and the normalized GFP-positive differentiation was 98.8% (active).

As for `O=C(C[n+]1ccc2c(c1)nnn2-c1ccccc1)c1ccc(Cl)cc1`, the GFP+ MAC1+ double positive came to 0.8% and the normalized GFP-positive differentiation was 63.4% (active).

For `COc1ccc(NC(=O)Cn2nnc(C(=O)NCCc3ccc(OC)c(OC)c3)c2N)cc1`, the GFP+ MAC1+ double positive is 1% and the compound was classed as inactive.

In the case of `CC(=O)Nc1cccc(OCC(=O)/C=C2\N(C)c3ccccc3C2(C)C)c1`, the GFP+ MAC1+ double positive was 0.5% and the normalized GFP-positive differentiation is 24.3% (active).

As for `Cc1c(C(=O)OCC(=O)N(CCC#N)c2ccccc2)oc2c1ccc1ccccc12`, the GFP+ MAC1+ double positive came to 5% and the normalized GFP-positive differentiation is 26.9% (active).

With `CC(C)(C)C1CCC(=O)N2CCC[C@]2(c2ccccc2)C1` (stereo partly specified), the GFP+ MAC1+ double positive was 1% and the outcome was inactive.

In the case of `COC(=O)C1(C(=O)OC)C[C@H](c2ccccc2)N(Cc2ccccc2OC)[C@@H]1c1ccccc1`, the GFP+ MAC1+ double positive turned out to be 1.5% and the outcome was inactive.

In the case of `O=C1NC[C@H](Cc2ccc(O)cc2)N(C[C@H]2CCCN2C[C@H](Cc2ccccc2)N2C[C@H](Cc3ccccc3)N(CCc3ccccc3)C(=O)C2=O)C1=O`, the GFP+ MAC1+ double positive is 1% and the call was inactive.

Regarding `CC(C)N(C(=O)[C@H]1C[C@H](CC(=O)NCCC2=CCCCC2)C(=O)N2CCc3c([nH]c4cc(CCC(=O)N(C)C)ccc34)[C@]12C)C(C)C`, the GFP+ MAC1+ double positive came out at 0.4% and the compound was classed as inactive.

Consider `O=S1(=O)CC(N2CCN(CCO)CC2)CN1Cc1cn(Cc2ccc(Cl)cc2)nn1` (stereo unspecified), for which the GFP+ MAC1+ double positive was 1.6% and the result was inactive.

Regarding `c1ccc2cc3c(NCCN4CCOCC4)ccnc3cc2c1`, the GFP+ MAC1+ double positive worked out at 8.7% and the normalized GFP-positive differentiation is 189% (active).

In the case of `CSc1ccc(CN2CCC2(C)C(=O)Nc2ccc(C)c(O)c2)cc1` (stereo unspecified), the GFP+ MAC1+ double positive turned out to be 0.4% and the compound was classed as inactive.

Regarding `CCOC(=O)C1=C(CN2CCc3ccccc32)NC(=O)NC1c1cccc([N+](=O)[O-])c1` (stereo unspecified), the GFP+ MAC1+ double positive was 1.5% and the normalized GFP-positive differentiation was 18.4% (active).

With `Cc1ccc(NC(=O)CCC(=O)c2ccc(Br)cc2)cc1`, the GFP+ MAC1+ double positive came to 0.4% and the call was inactive.

`CCCCn1nnnc1C(c1cccc(OC)c1OC)N1CCN(C/C=C/c2ccccc2)CC1` (stereo unspecified): the GFP+ MAC1+ double positive turned out to be 1% and the call was inactive.

With `COC(=O)[C@@]12C[C@@H](CC(=O)N3CCC(c4ccccc4)CC3)C(=O)N(Cc3ccccc3)C1=CCC(C)(C)C2`, the GFP+ MAC1+ double positive was found to be 1.2% and the outcome was inactive.

As for `CCOC(=O)C1C(C)C(C(C)(C)C)N(S(=O)(=O)c2ccc(C)cc2)C1c1ccccc1` (stereo unspecified), the GFP+ MAC1+ double positive is 2.4% and the result was inactive.

On to `Cc1ccc(Cc2c(-c3ccc(Cl)cc3)nc3c4ccccc4ccn23)cc1`, for which the GFP+ MAC1+ double positive came to 0.4% and the compound was called inactive.

For the compound `COc1ccc2nc(N3C(=O)C(O)=C(C(=O)c4ccco4)C3c3ccco3)sc2c1` (stereo unspecified), the GFP+ MAC1+ double positive is 0.8% and the compound was classed as inactive.

Consider `COc1ccccc1CN1CCCC(N2CCN(c3ccc(F)cc3)CC2)C1` (stereo unspecified), for which the GFP+ MAC1+ double positive turned out to be 0.5% and the compound was called inactive.

For `CCN(CC)C(=O)C1CCCN(Cc2cccc(Cl)c2)C1` (stereo unspecified), the GFP+ MAC1+ double positive was 1% and the compound was classed as inactive.

As to `Cc1cc(C(=O)N2CCCC2(C)C(=O)O)c(C)o1` (stereo unspecified), the GFP+ MAC1+ double positive came to 1.3% and the outcome was inactive.

Turning to `O=C(NCc1cccnc1)c1cc(C2CCCN(C(=O)CCCc3ccccc3)C2)on1` (stereo unspecified), the GFP+ MAC1+ double positive turned out to be 0.8% and the outcome was inactive.

On to `COc1ccc(-c2cc3c(c4c2ccn4C)C2CCC3C2)cn1` (stereo unspecified), for which the GFP+ MAC1+ double positive turned out to be 1.4% and the call was inactive.

`CC(C)CC(COCc1ccc(Cl)cc1)N1CCN(C(=O)c2ccc(C(F)(F)F)cc2)CCC1=O` (stereo unspecified): the GFP+ MAC1+ double positive worked out at 5.1% and the normalized GFP-positive differentiation is 7.54% (active).

Turning to `C[C@H]1COc2cc(N3CCSCC3)ccc2S(=O)(=O)N1`, the GFP+ MAC1+ double positive was found to be 0.8% and the result was inactive.

Take `CC(=O)Nc1cccc(-c2cc(NC=O)c3ncc(-c4ccc(F)c(Cl)c4)n3c2)c1`: the GFP+ MAC1+ double positive turned out to be 1.3% and the outcome was inactive.

With `CC(=O)N1Cc2cc(C(=O)NCc3cccc(F)c3)nc(-c3cccc(C4=CCCCC4)c3)c2[C@H]1CCO`, the GFP+ MAC1+ double positive came to 1.2% and the compound was classed as inactive.

`Cc1ccc(S(=O)(=O)N2[C@@H](Cc3ccccc3)CO[C@H]2CC(=O)OCc2ccccc2)cc1`: the GFP+ MAC1+ double positive is 5.9% and the compound was classed as inactive.

With `Cn1c(CCC(=O)OCC(=O)NCc2ccccc2Cl)nc(=O)c2ccccc21`, the GFP+ MAC1+ double positive came out at 34.4% and the normalized GFP-positive differentiation was 369% (active).

For the compound `CN1C(=O)[C@H]2[C@@H](C3CC3)N3C(=O)CN(Cc4ccccc4)C(=O)[C@@]3(C)[C@H]2C1=O`, the GFP+ MAC1+ double positive came out at 1.6% and the call was inactive.

`CCOC(=O)N1CCN(C(=O)C2CC(c3ccc(F)cc3)=NO2)CC1` (stereo unspecified): the GFP+ MAC1+ double positive was determined as 1.8% and the call was inactive.

`N#CC1=C(N)Oc2cc(N)ccc2C1c1ccccc1` (stereo unspecified): the GFP+ MAC1+ double positive was 0.2% and the compound was classed as inactive.

As to `CCCCCCN1CCN(C2CN(Cc3cn(CCCCCC)nn3)S(=O)(=O)C2)CC1` (stereo unspecified), the GFP+ MAC1+ double positive was 0.5% and the compound was called inactive.

As for `O=c1c2c(-c3ccccc3)ccnc2[nH]n1-c1ccccc1`, the GFP+ MAC1+ double positive worked out at 0.5% and the compound was classed as inactive.

As to `COc1ccc(-c2nc3cc(C)ccn3c2NC2CCCCC2)cc1SC1CCCCC1`, the GFP+ MAC1+ double positive was 2.4% and 7.4%; the normalized GFP-positive differentiation is 300% (active) and 217% (active).

For `COc1cccc(-c2ccc3c(c2)N(Cc2ccccc2OC)C(=O)C(C)S3)c1` (stereo unspecified), the GFP+ MAC1+ double positive worked out at 0.8% and the call was inactive.

With `CCOc1ccc(-c2noc(CCC(=O)NC3CCCC3)n2)cc1OC`, the GFP+ MAC1+ double positive was found to be 0.3% and the compound was classed as inactive.

Regarding `CN1C=CC=C/C1=C1\SC(=S)N(Cc2ccccc2)C1=O`, the GFP+ MAC1+ double positive is 0.2% and the call was inactive.

With `O=C(CN1CCOC1=O)N1CCCC(Nc2ccc(F)c(F)c2)C1` (stereo unspecified), the GFP+ MAC1+ double positive is 3.1% and the result was inactive.
